TDP1 cell noCPT: qHTS for Inhibitors of human tyrosyl-DNA phosphodiesterase 1 (TDP1): qHTS in cells in absence of CPT; 15% of 420,000 active; DT40 Tdp1-/- hTDP1 cells, no CPT, ATP luminescence, 48 h; Potency, µM (top dose mostly 46.2 µM), actives largely listed as inhibitors; also: nearly all actives have a fitted effect of over 55% in size
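A cellular qHTS used chicken DT40 cells lacking endogenous Tdp1 but carrying stably transfected human TDP1. Compounds were applied without camptothecin, and cell growth kinetics were judged by ATP-dependent luminescence after ≥48 hr.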
DT40 TDP1 CPT: DT40-hTDP1 cell growth loss with CPT; chicken DT40 Tdp1-/-;hTDP1 cells + 20 nM CPT, ATP luminescence, 48 h; Potency, µM (doses to about 46.2 µM), usual class: inhibitors; 12% of 420,000 active; also: nearly all actives have a fitted effect of over 55% in size
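Chicken DT40 Tdp1-/- cells stably complemented with human TDP1 were seeded at 400 cells/well in medium containing 20 nM camptothecin, exposed to pin-transferred compounds, and grown at 37 °C for at least 48 hr. Viability was read as ATP luminescence.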
TDP1 inh: blocks human tyrosyl-DNA phosphodiesterase 1; Q9NUW8; recombinant TDP1, AlphaScreen DNA substrate cleavage; Potency, µM (series often up to 130 µM), actives largely listed as inhibitors; 0.28% of 350,000 active; AID 485290; also: nearly all actives have a fitted effect of over 40% in size
Target sequence (Q9NUW8 whole entry, looked up): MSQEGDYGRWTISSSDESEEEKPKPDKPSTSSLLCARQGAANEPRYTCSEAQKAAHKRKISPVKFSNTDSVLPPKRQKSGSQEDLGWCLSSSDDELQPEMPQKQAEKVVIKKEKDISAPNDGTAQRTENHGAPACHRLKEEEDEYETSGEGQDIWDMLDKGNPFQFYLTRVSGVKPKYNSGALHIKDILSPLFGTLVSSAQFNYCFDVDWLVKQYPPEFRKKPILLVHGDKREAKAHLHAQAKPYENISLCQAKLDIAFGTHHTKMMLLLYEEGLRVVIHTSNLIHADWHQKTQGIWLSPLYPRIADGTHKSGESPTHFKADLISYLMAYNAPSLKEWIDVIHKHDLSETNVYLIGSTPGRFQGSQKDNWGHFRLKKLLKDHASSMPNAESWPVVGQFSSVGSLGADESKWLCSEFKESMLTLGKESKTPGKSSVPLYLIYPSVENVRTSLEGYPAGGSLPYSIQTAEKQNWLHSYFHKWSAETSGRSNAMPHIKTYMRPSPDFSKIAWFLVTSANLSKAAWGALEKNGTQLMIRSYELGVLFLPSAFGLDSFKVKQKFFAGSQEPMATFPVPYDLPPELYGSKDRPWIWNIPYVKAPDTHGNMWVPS
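Signal: AlphaScreen proximity between streptavidin donor and anti-FITC acceptor beads on intact substrate. Reaction: Tdp1 1 nM, substrate 15 nM final, 5 min RT after 15 min compound preincubation.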
HepG2 tox: counter-screen for TGF-b inhibitors: cytotoxicity in HepG2 cells. Potency, µM (series often up to 46.1 µM), usual class: cytotoxic. 0.76% of 410,000 active. HepG2 CAGA-GFP viability, ATP luminescence, 18 h
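HepG2 CAGA-GFP cells (1000/well, DMEM with 1% FBS) received compound, then TGF-beta at 500 pg/mL final, and were incubated 18 hours at 37 degrees C. Viability was read by CellTiter-Glo luminescence. Media-only wells were set as complete cell-killing and DMSO as no toxicity.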
IL-1B inflam inh: inflammasome signaling inhibition, IL-1 beta readout; THP-1 LPS/ATP IL-1B secretion, AlphaLISA, 16 h; active compounds read low; activity change, % at 57.5 µM; 4.7% of 360,000 active; in the data active = activity change below about -50%; inconclusive = mostly about -30% to -49%
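Secreted IL-1B measured by AlphaLISA bead assay after 16 h compound exposure of THP-1 cells; compounds (final up to 57.5 uM) added 1 h before LPS (250 ng/mL) and ATP (1.25 mM) stimulation; lower signal means less secretion.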
TGFb SMAD3 inh: inhibitors of TGF-b signaling; HepG2 CAGA-GFP TGF-b/SMAD3 reporter, GFP fluorescence, 18 h; TGF-beta stimulated, 500 pg/mL final; Potency, µM (doses to about 46.1 µM), most hits filed as inhibitors; 1.2% of 410,000 active; AID 588855; also: nearly all actives have a fitted effect of over 65% in size
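GFP signal (ex488/em500-530) from TGF-beta-stimulated HEPG2 CAGA-GFP cells, 500 pg/mL final, 18 h at 37 degrees C in DMEM plus 1% FBS, normalized to unstimulated and DMSO-stimulated controls.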
Each line names hits and unclear results; the compound was inactive in the other large screens. Most compounds without a hit are left out; they make up all but 19% or so of the library. Unless noted, calls follow the shape of the dose curve; as a rule, active = well fitted curve in the direction sought with a large enough effect; inconclusive = small, poorly fitted or top-dose-only effect, or another doubt; inactive = no such curve, though single readings can be large; an effect the other way counts as inactive or inconclusive.

Cc1ccc(C)c(NC(=O)Cn2c(=O)n(CCC(C)C)c(=O)c3cccnc32)c1	none (no result: IL-1B inflam inh)
CCOc1ccc(N2C(=O)CC(Cc3ccc(Br)cc3)C2=O)cc1 (stereo not given)	none
CCC(=O)c1ccc(OCC(=O)O)cc1	none
O=C(NC(=S)NCc1ccc(Cl)cc1)c1ccco1	TDP1 cell noCPT inconclusive, DT40 TDP1 CPT inconclusive, IL-1B inflam inh -101
Nc1nc2c(ncn2C2OC(CO)CC2O)c(=O)[nH]1 (stereo not given)	TDP1 cell noCPT 1.5µM, DT40 TDP1 CPT 0.92µM (no result: HepG2 tox, IL-1B inflam inh, TGFb SMAD3 inh)
COc1cc2c(cc1OC)C1CCc3cc4c(cc3C1N=C2)OCO4 (stereo not given)	TDP1 cell noCPT 13µM, DT40 TDP1 CPT 16µM (no result: TDP1 inh)
Cc1nn(-c2ccccc2)c(C)c1/C=N/NC(=O)c1cccs1	TDP1 cell noCPT 14.6µM, DT40 TDP1 CPT 9.2µM
COc1ccc(CNC(=O)c2ccc(Cn3c(=O)c4cccn4c4cccnc43)cc2)cc1OC	none (no result: IL-1B inflam inh)
CCOc1ccc(CCNC(=O)c2sc3ncccc3c2-n2cccc2)cc1OCC	TDP1 cell noCPT inconclusive, DT40 TDP1 CPT 26µM (no result: IL-1B inflam inh)
COc1cc(O)ccc1-c1nc2cc(C)ccn2c1Nc1ccccc1C	TDP1 cell noCPT 26µM, DT40 TDP1 CPT 13µM, TGFb SMAD3 inh inconclusive (no result: IL-1B inflam inh)
CSCCC(NC(=O)COc1ccccc1)C(=O)N1CCCC(C)C1 (stereo not given)	none
NNc1nc(NCc2ccccc2)nc(N2CCOCC2)n1	TDP1 cell noCPT inconclusive
CCN(C(=O)c1cn(CC(C)C)c(=O)c2cc(OC)c(OC)cc12)c1cc(OC)ccc1OC	TDP1 cell noCPT 15µM, DT40 TDP1 CPT 13µM, TGFb SMAD3 inh inconclusive (no result: IL-1B inflam inh)
CCCCCCSc1ccc(-c2nc3ccc(C)cn3c2NCCCC)cc1OC	TDP1 cell noCPT 9.2µM, DT40 TDP1 CPT 11.6µM (no result: TDP1 inh, HepG2 tox, TGFb SMAD3 inh)
O=C(Cn1nnnc1CN1CCOCC1)N1CCC(c2cccc(Cl)c2)C1 (stereo not given)	none
Cn1nc(C(=O)NCCCN2CCCCC2)c2c1-c1ccccc1SC2	TDP1 cell noCPT inconclusive, DT40 TDP1 CPT inconclusive
O=C(c1cc(-c2ccccc2)nc2ccccc12)N1CCCC1	none
CC(C)(C)c1ccc(C(=O)NCc2cccnc2)cc1	TDP1 cell noCPT inconclusive
C/C(=N\N1C(=O)c2ccccc2NC1c1ccccc1)c1ccccc1O (stereo not given)	TDP1 cell noCPT 7.31µM, DT40 TDP1 CPT 4.61µM, TGFb SMAD3 inh inconclusive
CN(C)c1ccc(CNC(=O)[C@@]2(C)C=C[C@@H](Cc3ccccc3)N2C)cc1	none (no result: TDP1 cell noCPT, DT40 TDP1 CPT, HepG2 tox, IL-1B inflam inh, TGFb SMAD3 inh)
CCOc1ccc(NCc2cccn2-c2nnc(N3CCC(C(=O)NCCCN4CC(C)CC(C)C4)CC3)s2)cc1 (stereo not given)	TDP1 cell noCPT inconclusive, DT40 TDP1 CPT inconclusive, IL-1B inflam inh -82, TGFb SMAD3 inh inconclusive
CC(=O)Nc1nc2ccccc2n1Cc1ccccc1Cl	TDP1 cell noCPT 8.2µM, DT40 TDP1 CPT 21µM, IL-1B inflam inh -56, TGFb SMAD3 inh inconclusive (no result: TDP1 inh)
CC1=C(C(N)=O)C(c2ccccc2[N+](=O)[O-])n2ncnc2N1 (stereo not given)	none (no result: TDP1 inh)
CCN(C(=S)Nc1cc(S(=O)(=O)N2CCOCC2)ccc1Cl)c1cccc2ccccc12	TDP1 cell noCPT inconclusive, DT40 TDP1 CPT 18µM, TGFb SMAD3 inh inconclusive
Cc1ccc(C)c(N2CCN(CCCNC(=O)Cn3c(=O)c4cccn4c4cccnc43)CC2)c1	TDP1 cell noCPT inconclusive, DT40 TDP1 CPT 20.6µM, IL-1B inflam inh inconclusive
COc1cc(OC)cc(C(=O)NCc2ccc(-n3cccc3)cc2)c1	TDP1 cell noCPT inconclusive, DT40 TDP1 CPT 18µM
COc1ccc(S(=O)(=O)Oc2ccc3ccccc3c2)cc1	TDP1 cell noCPT 29µM, DT40 TDP1 CPT 16µM (no result: TDP1 inh)
COc1cc(OC)cc(N(C(=O)C2COc3ccccc3O2)C(C(=O)NC2CCCCC2)c2ccc(O)cc2)c1 (stereo not given)	TDP1 cell noCPT inconclusive, DT40 TDP1 CPT inconclusive, IL-1B inflam inh -60
